Screen size: about 5,500 compounds; about 2,000 (36%) were called active. Inconclusive results (about 18%) are left out. No stated cut-off is given here; in the data, active means normalized growth mostly below about 0.91 (no sharp cut-off); inconclusive means no clear call, values can overlap the other calls; inactive means mostly above about 0.92. The list shows a part of the results.
Assay: chemical genetic growth profiling, strain panel (AID 1159580);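 further: tested at 20 µM; growth read once vehicle control cultures reached saturation at 30 °C; 1 = growth at the plate median or of vehicle wells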
Details: S. cerevisiae deletion strains, growth OD

Measured: normalized growth

COc1ccc(OC)c(-c2ccn[nH]2)c1OCc1ccccc1
inactive: locus YAR019C, strain CDC15, stronger effect = lower value 0.995 | locus YBL105C, strain PKC1, stronger effect = lower value 0.998 | locus YBR135W, strain CKS1, stronger effect = lower value 0.994 | locus YBR136W, strain MEC1, stronger effect = lower value 0.987 | locus YBR160W, strain CDC28, stronger effect = lower value 0.994 | locus YDL017W, strain CDC7, stronger effect = lower value 0.997 | locus YDL028C, strain MPS1, stronger effect = lower value 0.974 | locus YDL101C, strain DUN1, stronger effect = lower value 0.979 | locus YDL108W, strain KIN28, stronger effect = lower value 0.987 | locus YDL132W, strain cdc53, stronger effect = lower value 0.987 | locus YDL214C, strain PRR2, stronger effect = lower value 0.893 | locus YDR052C, strain DBF4, stronger effect = lower value 0.989 | locus YDR054C, strain cdc34, stronger effect = lower value 0.985 | locus YDR226W, strain ADK1, stronger effect = lower value 0.998 | locus YDR477W, strain SNF1, stronger effect = lower value 0.905 | locus YER123W, strain YCK3, stronger effect = lower value 0.762 | locus YER133W, strain GLC7, stronger effect = lower value 0.886 | locus YFL009W, strain cdc4, stronger effect = lower value 0.998 | locus YFL029C, strain CAK1, stronger effect = lower value 0.995 | locus YFR003C, strain YPI1, stronger effect = lower value 0.993 | locus YFR019W, strain FAB1, stronger effect = lower value 0.832 | locus YFR028C, strain CDC14, stronger effect = lower value 0.993 | locus YGR040W, strain KSS1, stronger effect = lower value 0.874 | locus YGR052W, strain FMP48, stronger effect = lower value 0.948 | locus YGR092W, strain DBF2, stronger effect = lower value 0.864 | locus YHR030C, strain SLT2, stronger effect = lower value 0.986 | locus YHR079C, strain IRE1, stronger effect = lower value 0.999 | locus YHR082C, strain KSP1, stronger effect = lower value 0.974 | locus YHR205W, strain SCH9, stronger effect = lower value 0.97 | locus YIL147C, strain SLN1, stronger effect = lower value 0.97 | locus YJL095W, strain BCK1, stronger effect = lower value 0.953 | locus YJL128C, strain PBS2, stronger effect = lower value 0.981 | locus YJL157C, strain FAR1, stronger effect = lower value 0.887 | locus YJR016C, strain ILV3, stronger effect = lower value 1 | locus YJR066W, strain TOR1 (second series), stronger effect = lower value 0.808 | locus YJR066W, strain TOR1, stronger effect = lower value 0.96 | locus YKL048C, strain ELM1, stronger effect = lower value 0.948 | locus YKL067W, strain YNK1, stronger effect = lower value 0.907 | locus YKL101W, strain HSL1, stronger effect = lower value 0.926 | locus YKL193C, strain SDS22, stronger effect = lower value 0.989 | locus YKL203C, strain TOR2, stronger effect = lower value 0.953 | locus YLR113W, strain HOG1, stronger effect = lower value 1.01 | locus YLR133W, strain CKI1, stronger effect = lower value 0.924 | locus YLR403W, strain SFP1, stronger effect = lower value 0.883 | locus YML070W, strain DAK1, stronger effect = lower value 0.877 | locus YMR001C, strain CDC5, stronger effect = lower value 0.993 | locus YMR205C, strain PFK2 (second series), stronger effect = lower value 0.908 | locus YMR277W, strain FCP1, stronger effect = lower value 0.993 | locus YNL006W, strain LST8, stronger effect = lower value 0.985 | locus YNL020C, strain ARK1, stronger effect = lower value 0.903 | locus YNL161W, strain CBK1, stronger effect = lower value 0.995 | locus YNL183C, strain NPR1, stronger effect = lower value 0.969 | locus YNL207W, strain RIO2, stronger effect = lower value 0.997 | locus YNL222W, strain SSU72, stronger effect = lower value 1 | locus YNL307C, strain MCK1 (second series), stronger effect = lower value 0.922 | locus YOL078W, strain AVO1, stronger effect = lower value 0.994 | locus YOL136C, strain PFK27, stronger effect = lower value 0.908 | locus YOR061W, strain CKA2, stronger effect = lower value 0.871 | locus YOR119C, strain RIO1, stronger effect = lower value 0.936 | locus YOR231W, strain MKK1, stronger effect = lower value 0.992 | locus YOR329C, strain SCD5, stronger effect = lower value 0.999 | locus YPL031C, strain PHO85, stronger effect = lower value 0.87 | locus YPL153C, strain RAD53, stronger effect = lower value 0.869 | locus YPL204W, strain HRR25, stronger effect = lower value 0.892 | locus YPL209C, strain IPL1, stronger effect = lower value 0.994 | locus YPL256C, strain CLN2, stronger effect = lower value 1.02 | locus YPR025C, strain CCL1, stronger effect = lower value 0.994 | locus YPR106W, strain ISR1, stronger effect = lower value 1 | locus YPR111W, strain DBF20, stronger effect = lower value 0.999 | strain NNK1, stronger effect = lower value 0.994 | strain TSCII, stronger effect = lower value 0.992
